The source of these data is PubChem BioAssay (NCATS).

Inconclusive results are not listed. Entries that show only a call come without a potency. The source made the active and inactive calls. The call rests on the fitted dose curve; in most records, active means well fitted inhibition curve with a large enough effect; inconclusive means small, poorly fitted or top-dose-only effect; inactive means no such curve, though single readings can be large or run the other way.
Potency means the concentration at half of the fitted maximal effect.

Sequence of Rap guanine nucleotide exchange factor 3 (Homo sapiens) (O95398 whole entry, looked up): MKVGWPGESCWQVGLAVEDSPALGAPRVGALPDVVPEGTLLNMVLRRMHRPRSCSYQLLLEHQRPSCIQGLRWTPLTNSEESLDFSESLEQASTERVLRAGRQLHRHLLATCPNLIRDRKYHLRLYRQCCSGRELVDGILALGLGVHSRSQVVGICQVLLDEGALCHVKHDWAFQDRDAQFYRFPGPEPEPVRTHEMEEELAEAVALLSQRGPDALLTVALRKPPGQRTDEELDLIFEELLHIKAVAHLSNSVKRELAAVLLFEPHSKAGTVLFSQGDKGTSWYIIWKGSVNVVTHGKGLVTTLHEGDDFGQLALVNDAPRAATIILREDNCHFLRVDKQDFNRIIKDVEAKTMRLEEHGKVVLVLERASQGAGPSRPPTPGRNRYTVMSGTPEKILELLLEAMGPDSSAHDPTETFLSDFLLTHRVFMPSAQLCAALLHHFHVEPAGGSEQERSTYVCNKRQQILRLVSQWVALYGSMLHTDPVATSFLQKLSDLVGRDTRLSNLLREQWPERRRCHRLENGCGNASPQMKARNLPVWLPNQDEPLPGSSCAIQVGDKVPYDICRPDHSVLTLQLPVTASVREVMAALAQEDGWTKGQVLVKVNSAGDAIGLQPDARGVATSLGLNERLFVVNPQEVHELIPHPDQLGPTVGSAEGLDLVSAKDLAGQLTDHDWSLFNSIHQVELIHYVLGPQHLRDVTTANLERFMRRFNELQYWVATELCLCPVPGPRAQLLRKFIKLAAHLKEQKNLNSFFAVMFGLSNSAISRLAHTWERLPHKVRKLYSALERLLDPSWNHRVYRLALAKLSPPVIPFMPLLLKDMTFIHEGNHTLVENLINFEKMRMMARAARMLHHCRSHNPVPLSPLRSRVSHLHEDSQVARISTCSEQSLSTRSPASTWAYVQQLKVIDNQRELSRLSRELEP

This assay addresses Rap guanine nucleotide exchange factor 3 (Homo sapiens) (UniProt O95398). The experiment in a line: Confirmatory qHTS for antagonist of cAMP-regulated guanine nucleotide exchange factor 3 (EPAC1) (AID 1645880). Further: nearly all actives have a fitted effect of over 55% in size. The note with it: EPAC1 Rap1B-BODIPY-GDP exchange, fluorescence; activity, negative = inhibition: at 115 µM (top of the series). The source says:
Assay Provider (PI): Xiaodong Cheng Ph.D. The University of Texas Medical Branch, […], TX MLPCN Grant: NS066510 In multi-cellular eukaryotic organisms, the effects of cAMP are transduced by two ubiquitously-expressed intracellular cAMP receptors, the classic protein kinase A/cAMP-dependent protein kinase (PKA/cAPK) and the more recently discovered exchange protein directly activated by cAMP/cAMP-regulated guanine nucleotide exchange factor (EPAC/cAMP-GEF). Both PKA and EPAC are ubiquitously expressed in all tissues, and an increase in intracellular cAMP levels will lead to the activation of both PKA and EPAC. Therefore, careful dissections of the individual role and relative contribution of EPAC and PKA within the overall cAMP signaling in various model systems are critical for further elucidating the mechanism of cAMP signaling. To date no EPAC-specific antagonists and agonist, as well as isoform-specific agonists have been reported, and developing EPAC-specific pharmacological probes to determine the physiological functions that EPAC play in the overall cAMP-mediated signaling remains a major challenge within the research field. Furthermore, identified regulators of EPAC may lead to new mechanism-based therapeutic strategies specifically targeting the EPAC / cAMP-signaling components as EPAC has been implicated to play important roles in major human pathological conditions such as diabetes, heart disease, and cancer. This qHTS will be used to screen the Molecular Libraries Small Molecule Repository (MLSMR) as a concentration-titration series using the NCGC unique quantitative screening (qHTS) platform to find activators for EPAC1. In addition, this assay will also be used as a counterscreen for the EPAC2 qHTS. This fluorescent based assay is developed and validated for EPAC1 that measures exchange using EPAC effector Rap1 complex with BODIPY-GDP, a GDP analog with a tethered fluorophores. Activators are identified by monitoring the change in fluorescence signal as the exchanged free BODIPY-GDP has a reduced fluorescence compared to Rap1-bound BODIPY-GDP. Increase in signal (activation) is the desired outcome for the EPAC1 agonist while no activity in this assay is desired for the EPAC2 agonist counterscreen. Reference: [1] de Rooij, J., Zwartkruis, F. J., Verheijen, M. H., Cool, R. H., Nijman, S. M., Wittinghofer, A., and Bos, J.L. (1998) Nature 396, 474-477. Kawasaki, H., Springett, G. M., Mochizuki, N., Toki, S., Nakaya, M., Matsuda, M., Housman, D. E., and Graybiel, A. M. (1998) Science 282, 2275-2279.
Briefly, three uL of reagents (100 nM EPAC1, 250 nM RAP1B-BODIPY-GDP, 50 uM GDP) were dispensed into a 1536-well Greiner black solid-bottom medium binding assay plate. Controls and test compounds (23 nL) were transferred to the plate via a Kalypsys pin tool equipped with a 1536-pin array. The plates were centrifuged at 1,000 rpm for 15 seconds followed by 5 minute incubation at room temperature. The assay plates were read at 5 minute intervals for 30 minutes in the ViewLux plate reader using 480nm excitation and 540nm emission filters. The results were normalized to the […] positive control ATA and DMSO.
For the compound `Cc1ccc(N=C2NC(=O)/C(=C/C=C/c3ccco3)S2)cc1C`, the Potency was 12.6 µM (active). As to `COc1ccc(-c2nc3ccccc3n2Cc2ccccc2)cc1`, the Potency entry was “inactive”. In the case of `O=C1NC(=S)S/C1=C\C=C\c1ccc([N+](=O)[O-])o1` it was 8.49 µM (active). Regarding `CCNc1ccc2noc3c2c1C(=O)c1ccccc1-3`, the Potency result was “inactive”. `COc1cc(C(=O)c2ccccc2)c([N+](=O)[O-])cc1OC`: the Potency result is “inactive”.

As to `Cc1ccc(-c2ccc(CCC(=O)O)n2-c2ccc(C(C)C)cc2)cc1`, the Potency was 75.7 µM (active).

`O=C(NCCOc1ccc(F)cc1)c1ccccc1SCc1ccccc1`: the Potency result is “inactive”. For the compound `COc1ccc(-c2nc(C)ncc2-c2ccccc2)c(O)c1`, the Potency entry is “inactive”. In the case of `Cc1cc([N+](=O)[O-])c2[nH]c(C(=O)N/N=C/c3ccccc3C(=O)O)c(-c3ccccc3)c2c1` it was 67.5 µM (active); in that of `Cc1ccccc1SCC(=O)Nc1cc(C(F)(F)F)ccc1N1CCOCC1`, “inactive”. In the case of `COc1cc(NS(=O)(=O)c2cc3[nH]c(=O)c(=O)[nH]c3cc2C)cc(OC)c1OC` it was “inactive”. Regarding `Cc1ccc2oc(C(=O)N3CCCCCC3)c(C)c2c1`, the Potency entry was “inactive”. Regarding `Cc1sc2ncnc(N3CCC(C(=O)Nc4ccccc4C(C)(C)C)CC3)c2c1C`, the Potency entry is “inactive”. As to `CNc1nc(C)cc(C)c1S(=O)(=O)c1ccc(C)cc1`, the Potency result was “inactive”.

On to `COc1ccc2c(c1)Cc1sc(NC(=O)c3cccc(C)c3)nc1-2`, for which the Potency was 84.9 µM (active). Consider `CC(=O)Nc1cccc(/C(C)=N/Nc2ccc(S(=O)(=O)Nc3ccccc3C(=O)O)cc2[N+](=O)[O-])c1`, for which the Potency was 21.3 µM (active). As for `CSc1ccc(S(=O)(=O)NCC(=O)OCC(=O)N(C)Cc2ccccc2)cc1[N+](=O)[O-]`, the entry is “inactive”; as for `COc1cc(NC(=O)CCNC(=O)Cn2ccc3ccccc3c2=O)cc(OC)c1OC`, “inactive”. `O=C(c1ccccc1)c1ccc(O)cc1O`: the Potency entry is “inactive”.

Take `Cc1nc(Cl)c2c(n1)NC1=C(O2)C(=O)CCC1`: the Potency result was “inactive”.

Take `COc1ccc(-n2nnnc2C(c2ccccc2OC(F)(F)F)N2CCN(C/C=C/c3ccccc3)CC2)cc1` (stereo not given): the Potency entry is “inactive”. In the case of `Cc1cccn2c(=O)c(/C=C(\C#N)c3nc4ccccc4n3C)c(Oc3ccc(Br)cc3)nc12` it was “inactive”. Turning to `CCOC(=O)c1cc2n(c1/N=C/N(C)C)-c1ccccc1C2=O`, the Potency result was “inactive”. For the compound `Cc1ccc(CNc2cc(C)nc3nc(-c4cccc(C)c4)nn23)cc1`, the Potency entry is “inactive”.

Regarding `CCOC(=O)c1ccc2[nH]cc(C(C)=O)c(=O)c2c1`, the Potency entry is “inactive”. As for `Cc1ccc2c(c1)C(=O)CC(c1ccccc1)S2` (stereo not given), the entry is “inactive”; as for `Cc1ccc(-n2nnnc2SCC(=O)NCC2(N3CCOCC3)CCCCC2)cc1`, “inactive”; as for `COc1cccc(-c2nc(N3CCN(c4ccccc4)CC3)c3ccccc3n2)c1O`, “inactive”. On to `COC(=O)c1ccccc1C(=O)c1c(C)cc(C)cc1C`, for which the Potency result was “inactive”.

`COc1ccccc1/C=C1\SC(=S)N(NS(=O)(=O)c2ccccc2)C1=O`: the Potency was 16.9 µM (active). In the case of `O=C(Nc1ccc(-c2nnc(-c3ccco3)o2)cc1)C(c1ccccc1)c1ccccc1` it was “inactive”; in that of `O=C1CC(=O)Nc2cc(S(=O)(=O)Nc3ccc(Cl)c(C(F)(F)F)c3)ccc2N1`, “inactive”; in that of `CCN(C(=O)c1sc2cc(OC)ccc2c1Cl)c1ccccc1`, “inactive”. As for `O=[N+]([O-])c1ccc2nc(NS(=O)(=O)c3ccc(F)cc3)sc2c1`, the figure is 42.6 µM (active); as for `Cc1cccc(Cn2c(C)nc3c(N)c(C)c(C)cc32)c1`, “inactive”. On to `Cc1ccccc1-c1cc2nc(NCCN3CCNC3=O)n(C)c(=O)c2s1`, for which the Potency result was “inactive”. Take `O=C(Nc1ncccc1O)c1ccc2c(c1)OCCO2`: the Potency entry is “inactive”. With `Cc1ccc(C(C)C)c(OCc2ccc(C(=O)N/N=C/c3ccc(O)c(O)c3)cc2)c1`, the Potency is 33.8 µM (active). For `CCOc1ccc2oc(C(=O)N(C)CC(=O)Nc3ccc(OCC)c(OCC)c3)c(C)c2c1`, the Potency entry was “inactive”. On to `CCN(CC1COc2ccccc2O1)C(=O)CN1C(=O)NC(C)(c2ccc(C)cc2)C1=O` (stereo not given), for which the Potency result is “inactive”.
